Experiment [1] concerns the target Aldehyde dehydrogenase, mitochondrial (Homo sapiens) (UniProt P05091). Put plainly: qHTS for Inhibitors of the Aldehyde Dehydrogenase Family (ALDH2) Primary screen (AID 2061308). Further: nearly all actives have a fitted effect of over 55% in size. The settings on record: ALDH2 enzyme inhibition qHTS, 1536-well; series mostly up to 56 µM.
Experiment [2] deals with Retinaldehyde dehydrogenase 3 (Homo sapiens) (UniProt P47895). As to the kind of experiment: qHTS for Inhibitors of the Aldehyde Dehydrogenase Family (ALDH1A3) Primary screen (AID 2061315). The settings on record: ALDH inhibition qHTS; series mostly up to 56 µM.

Inconclusive results are not listed. Entries that show only a call come without a potency. The source made the active and inactive calls. The call rests on the fitted dose curve; in most records, active means well fitted curve in the direction sought with a large enough effect; inconclusive means small, poorly fitted or top-dose-only effect, or another doubt; inactive means no such curve, though single readings can be large; an effect the other way counts as inactive or inconclusive.

As to `CCCCNC(=O)c1ccc2c(c1)ncn2-c1cccc(C)c1`, the Potency result in experiment [1] and in experiment [2] was “inactive” each time.
Turning to `COc1cc(NS(=O)(=O)c2ccc(C)cc2)c(C(=O)Nc2nc(-c3ccccc3)cs2)cc1OC`, the Potency result in experiment [1] and in experiment [2] was “inactive” throughout.
Take `O=C1CCCC2=C1C(c1[nH]ncc1Cl)NC(=NCc1ccoc1)N2` (stereo not drawn): the Potency entry in experiment [1] and in experiment [2] was “inactive” each time.
Turning to `Cc1cc2c(s1)c1cnn(Cc3ccc(Cl)c(F)c3)c(=O)c1n2C`, the Potency result in experiment [1] and in experiment [2] was “inactive” throughout.
`CCOC(=O)C1CCN(C(=O)C(C)(C)NC(=O)Nc2ccc3sccc3c2)CC1`: the Potency result in experiment [1] and in experiment [2] was “inactive” throughout.
With `N#Cc1c(-c2ccco2)no[n+]1[O-]`, the Potency entry in experiment [1] and in experiment [2] was “inactive” throughout.
`O=C(OCC#CCSc1nnc(-c2ccccc2)o1)c1ccc(F)cc1`: the Potency entry in experiment [1] and in experiment [2] was “inactive” each time.
`Cc1cc(C)nc(NC(=S)N2CCN(c3cc(Br)cc(C(F)(F)F)c3)CC2)c1`: the Potency result in experiment [1] and in experiment [2] was “inactive” each time.
`COc1cccc(NC(=S)N2CCN(c3cccc(Cl)c3Cl)CC2)n1`: the Potency entry in experiment [1] and in experiment [2] was “inactive” in each case.
`COc1ccc(NC(=S)N2CCN(c3cccc(C(F)(F)F)c3)CC2)nc1`: the Potency entry in experiment [1] and in experiment [2] was “inactive” throughout.
Take `O=S(=O)(c1ccc2c(c1)OCCO2)N1CCN(S(=O)(=O)c2c(Cl)cc(C(F)(F)F)cc2Cl)CC1`: the Potency entry in experiment [1] and in experiment [2] was “inactive” in each case.
On to `Cc1cc(C)nc(/N=C(\NC#N)N2CCN(c3cccc(C(F)(F)F)c3)CC2)c1`, for which the Potency entry in experiment [1] and in experiment [2] was “inactive” each time.
As to `Cc1ccc(NS(=O)(=O)c2cc3c(cc2F)NC(=O)CC3)cc1Cl`, the Potency result in experiment [1] and in experiment [2] was “inactive” throughout.
As to `CS(=O)(=O)c1ccc(C(=O)OCC#CCSc2nnc(-c3cccc4ccccc34)o2)cc1`, the Potency entry in experiment [1] and in experiment [2] was “inactive” in each case.
On to `O=S(=O)(c1ccc2c(c1)OCCO2)N1CCN(S(=O)(=O)c2ccc3c(c2)OCCO3)CC1`, for which the Potency entry in experiment [1] and in experiment [2] was “inactive” each time.
As to `Nc1nc(NCC2CCC(CNS(=O)(=O)c3cccc4ccccc34)CC2)nc2ccccc12` (stereo not drawn), the Potency entry in experiment [1] and in experiment [2] was “inactive” each time.
In the case of `O=C1CCCC2=C1C(c1[nH]ncc1Cl)NC(=NCCc1ccccc1)N2` (stereo not drawn), the Potency result in experiment [1] and in experiment [2] was “inactive” each time.
As to `O=C(CSc1nnc(-c2cccc([S+](=O)([O-])N3CCCC3)c2)n1-c1ccccc1)Nc1cccc(C(F)(F)F)c1`, the Potency entry in experiment [1] and in experiment [2] was “inactive” in each case.
Consider `Cc1ccc(S(=O)(=O)Nc2ccc(C)cc2C(=O)Nc2nc(-c3ccccc3)cs2)cc1`, for which the Potency entry in experiment [1] and in experiment [2] was “inactive” throughout.
With `Cc1cc(C)nc(NC(=S)N2CCN(c3ccc(N4CCCC4)nn3)CC2)c1`, the Potency entry in experiment [1] and in experiment [2] was “inactive” in each case.
As to `O=C1CCc2cc(Cl)c(S(=O)(=O)Nc3ccc(Cl)c(Cl)c3)cc2N1`, the Potency result in experiment [1] and in experiment [2] was “inactive” in each case.
With `Cc1ccc(OCCn2c(CCNC(=O)c3ccccc3Br)nc3ccccc32)cc1`, the Potency result in experiment [1] and in experiment [2] was “inactive” in each case.
Take `CC1(C)CC(=O)C2=C(C1)NC(=S)NC2c1cccc(O)c1` (stereo not drawn): the Potency entry in experiment [1] and in experiment [2] was “inactive” in each case.
On to `COc1cccc(-c2ccc3ncnc(NCc4cccs4)c3c2)c1`, for which the Potency result in experiment [1] and in experiment [2] was “inactive” each time.
`Cc1cccc(NC(=O)c2cc(-c3ccc(C)c(C)c3)nc3ccccc23)c1`: the Potency result in experiment [1] and in experiment [2] was “inactive” throughout.
For `O=C(Nc1nc(-c2ccccc2)cs1)c1ccncc1NS(=O)(=O)c1ccc(F)cc1`, the Potency entry in experiment [1] and in experiment [2] was “inactive” each time.
Take `NC(=O)c1ccc(-c2noc(-c3cccc(Cl)c3)n2)cc1`: the Potency result in experiment [1] and in experiment [2] was “inactive” each time.
Regarding `CNCC(=O)Nc1ccc(Cl)cc1C(=O)c1ccc[nH]1`, the Potency result in experiment [1] and in experiment [2] was “inactive” throughout.
Regarding `COc1ccc2nc(-c3ccc(OC)c(OC)c3)sc2c1`, the Potency entry in experiment [1] and in experiment [2] was “inactive” in each case.
In the case of `O=C(Nc1ccccc1F)c1ccc(O)c2ncccc12`, the Potency entry in experiment [1] and in experiment [2] was “inactive” in each case.
In the case of `CN(C)C(=O)C1CCN(c2nc(-c3ccc(Br)cc3)cs2)CC1`, the Potency entry in experiment [1] and in experiment [2] was “inactive” throughout.
With `O=C(CSc1nc2ccc(S(=O)(=O)N3CCOCC3)cc2[nH]1)N1CCOCC1`, the Potency result in experiment [1] and in experiment [2] was “inactive” each time.
With `O=C(Nc1sc2c(c1-c1nc3ccccc3s1)CCNC2)C(F)F`, the Potency entry in experiment [1] and in experiment [2] was “inactive” each time.
In the case of `Cc1cc2c(s1)c1cnn(Cc3ccc(F)cc3)c(=O)c1n2C`, the Potency result in experiment [1] and in experiment [2] was “inactive” throughout.
Consider `COc1cc(O)c(C(CC(=O)N2CC(C)CC(C)C2)c2ccc3c(c2)OCCO3)c(OC)c1` (stereo not drawn), for which the Potency result in experiment [1] and in experiment [2] was “inactive” throughout.
With `COC(=O)c1cc2c(s1)c1cnn(Cc3ccccc3F)c(=O)c1n2C`, the Potency result in experiment [1] and in experiment [2] was “inactive” throughout.
For `O=C(O)CCc1cc(F)c(S(=O)(=O)N2CCN(S(=O)(=O)c3ccc4c(c3)OCCO4)CC2)cc1F`, the Potency result in experiment [1] and in experiment [2] was “inactive” in each case.
Consider `c1ccc(OCc2nnc3n2N=C(c2ccccc2)CS3)cc1`, for which the Potency entry in experiment [1] and in experiment [2] was “inactive” throughout.
In the case of `COc1cccc(C2c3c(ncn(-c4ccccc4SC)c3=N)Oc3ccc4ccccc4c32)c1` (stereo not drawn), the Potency result in experiment [1] and in experiment [2] was “inactive” each time.

The record behind these values is PubChem BioAssay (NCATS).
